From PubChem BioAssay (EPA / NIEHS)
Some compounds were tested as several samples or in several runs, with calls that do not always agree. Calls of active or inactive are those of the source. How the source made its calls: active means hit-call score of the fitted dose curve at least 0.9, where 1 is the maximum; inactive means score below 0.9.

These molecules were tested on Interleukin-8 (IL8), CXCL8 (gene 3576) (assay: BSK_IMphg_IL8: BioMAP Diversity Plus: IMphg Assay for Interleukin-8 (IL8) Biomarker Activity (AID 2284277)). Conditions: primary human endothelial cells with macrophages.
Method: BSK_IMphg is a cell-based, multiplexed-readout assay that uses venular endothelial cells and macrophages, a human vascular primary cell, with measurements taken at 24 hours after chemical dosing in a microplate: 96-well plate.BSK_IMphg_IL8 is an assay component measured in the BSK_IMphg assay. It measures IL-8 antibody related to regulation of gene expression using ELISA technology.Data from the assay component BSK_IMphg_IL8 was analyzed at the endpoint, BSK_IMphg_IL8, in the positive analysis fitting direction relative to DMSO as the negative control and baseline of activity. Using a type of binding reporter, gain or loss-of-signal activity can be used to understand protein changes. To generalize the intended target to other relatable targets, this assay endpoint is annotated to the 'cytokine' intended target family, where the subfamily is 'interleukins'.
The levels of cell surface (or secreted, indicated by the prefix "s") biomarker endpoints were measured by ELISA. Overt cytotoxicity to cells in confluent adherent cultures (all systems other than the BT system) was assessed by measuring total protein levels using sulforhodamine B (SRB) staining in parallel cultures at the time of biomarker measurements, indicated as SRB endpoints. For proliferation assays for adherent cell types, individual cell types are cultured at sub-confluence and relative cell numbers quantified by SRB staining at time points optimized for each system (48 h: 3C and CASM3C systems; 72 h: BT and HDF3CGF systems; 96 h: SAg system). SRB was performed by staining cells with 0.1% SRB after fixation with 10% TCA and reading wells at 560 nm.Viability and proliferation of PBMC (T cells) was quantified by Alamar Blue reduction for the SAg and BT systems. For PBMC viability (referred to as PBMC Cytotoxicity within the assay endpoint names), cells were plated (75,000/well in a 96-well plate) and then chemical samples added for 1 h before addition of activators, SEB and TSST-1 (20 ng/mL final concentration each). Cells were incubated for 90 h. Then, Alamar Blue (20 uL/well) (Invitrogen, Cat DAL1100) was added for 6 h, and the plates were read with a fluorescence microplate reader at 546/580 nm (excitation/emission). For PBMC proliferation, cells were plated and activated as above but incubated for only 16 h prior to addition of Alamar Blue. Plates were read after 6 h.

SMILES | AC50 | outcome
OC(O)(C(F)C(O)(O)C(F)(F)F)C(F)(F)F | 50.1 µM (active) | inactive
FC(F)(F)C(F)(F)C(F)(F)C(F)(F)C(F)(F)C(F)(F)I |  | inactive
FC(F)(F)COC(OCC(F)(F)F)OCC(F)(F)F |  | inactive
FC(F)=C(F)C(F)(F)C(F)(F)C(F)(F)C(F)(F)C(F)(F)C(F)(F)F |  | inactive
C[Si](C)(C)C(F)(F)C(F)(F)C(F)(F)F |  | inactive
NCC(F)(F)C(F)(F)C(F)(F)C(F)(F)F |  | inactive
FC(F)C(F)(F)COCC1CO1 (stereo unspecified) |  | inactive
O=S(=O)(O)CCC(F)(F)C(F)(F)C(F)(F)C(F)(F)C(F)(F)C(F)(F)F |  | inactive
O=C(Cl)C(F)(F)C(F)(F)C(F)(F)C(=O)Cl |  | inactive
OCCC(F)(F)C(F)(F)C(F)(F)C(F)(F)F |  | inactive
